As usually defined, the inhibition is the change of the read-out against control, counted positive when it falls.

Molecules are shown by their SMILES. Out of some 220,000 compounds screened, about 910 (0.41%) were called active. This is one part of a sample in which actives are shown more often than they occur. Measured potencies and affinities stand elsewhere. Values without a mark were called inactive.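 How the source made its calls: active means primary inhibition above the hit cutoff, then over 50% inhibition at one or more dose response concentrations (cut at about 23% in these data, passing the limit was not always enough); inconclusive means conflicting primary data, or primary hits not chosen for dose response; inactive means low primary inhibition, or under 50% at every dose.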

Chain of Aminopeptidase N (Plasmodium falciparum (isolate 3D7)) (O96935 whole entry, looked up): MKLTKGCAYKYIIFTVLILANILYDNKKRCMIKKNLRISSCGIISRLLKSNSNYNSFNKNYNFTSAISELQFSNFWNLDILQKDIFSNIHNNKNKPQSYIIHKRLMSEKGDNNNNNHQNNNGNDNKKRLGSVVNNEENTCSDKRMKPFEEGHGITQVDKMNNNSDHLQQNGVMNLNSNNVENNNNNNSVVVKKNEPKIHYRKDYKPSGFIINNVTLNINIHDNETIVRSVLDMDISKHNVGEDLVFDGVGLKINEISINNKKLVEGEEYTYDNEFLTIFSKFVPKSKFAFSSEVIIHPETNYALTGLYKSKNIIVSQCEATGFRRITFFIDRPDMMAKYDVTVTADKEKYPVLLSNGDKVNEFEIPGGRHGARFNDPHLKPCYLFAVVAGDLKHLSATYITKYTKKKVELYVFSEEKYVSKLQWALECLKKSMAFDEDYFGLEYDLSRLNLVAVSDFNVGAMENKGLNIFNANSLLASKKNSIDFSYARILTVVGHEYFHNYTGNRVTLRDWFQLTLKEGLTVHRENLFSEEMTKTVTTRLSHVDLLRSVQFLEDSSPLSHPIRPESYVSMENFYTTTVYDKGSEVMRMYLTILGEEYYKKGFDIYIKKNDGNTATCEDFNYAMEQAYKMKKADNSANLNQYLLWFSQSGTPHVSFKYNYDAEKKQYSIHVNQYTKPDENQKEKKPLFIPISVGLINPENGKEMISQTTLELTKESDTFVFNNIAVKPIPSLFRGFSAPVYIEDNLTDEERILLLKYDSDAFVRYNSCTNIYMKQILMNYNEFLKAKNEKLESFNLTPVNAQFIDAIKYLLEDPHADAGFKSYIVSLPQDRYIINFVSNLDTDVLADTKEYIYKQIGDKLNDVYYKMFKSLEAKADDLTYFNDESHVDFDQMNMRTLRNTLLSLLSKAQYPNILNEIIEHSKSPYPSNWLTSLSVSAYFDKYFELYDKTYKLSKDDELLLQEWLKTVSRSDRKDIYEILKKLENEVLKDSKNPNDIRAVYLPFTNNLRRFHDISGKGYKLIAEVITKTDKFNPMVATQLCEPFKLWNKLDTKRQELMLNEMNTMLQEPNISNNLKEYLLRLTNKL

This assay addresses Aminopeptidase N (Plasmodium falciparum (isolate 3D7)) (UniProt O96935). The experiment in a line: malaria alanyl aminopeptidase activity blockers – biochemical, fluorogenic H-Leu-NHMec substrate, 1536-well (AID 1445).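 Further: plate controls were DMSO full reaction for no effect and no enzyme background for full effect.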 The conditions noted are these: recombinant M1AAP, H-Leu-NHMec fluorogenic kinetic assay; at 30 µM, hits give high values unless noted.
Take `CC(=O)/C(N=Nc1ccc(C(=O)O)cc1)=C(\C)O`: the inhibition was 7.52%.

On to `Cc1ccc(C(=O)N2CCN(c3ccc(NC(=O)c4cccnc4)cc3)CC2)cc1`, for which the inhibition is 25.7% (active).

`Cc1cc(NC(=O)c2cncc(Br)c2)n(-c2ccccn2)n1`: the inhibition was 1.7%.

Regarding `COC(=O)N/N=C\c1ccc(OC(=O)c2ccco2)cc1`, the inhibition was 5.66%.

Consider `COc1ccc([N+](=O)[O-])cc1NS(=O)(=O)c1cccc(C(=O)O)c1`, for which the inhibition is 7.17%.

On to `COc1cccc(C(=O)NN2C(=O)C3C4C=CC(O4)C3C2=O)c1` (centres undefined), for which the inhibition is 6.4%.

For the compound `CCN1CCCC1CNC(=O)C(=O)Nc1ccccc1` (centres undefined), the inhibition is 4.81%.

As for `COc1ccccc1NS(=O)(=O)c1ccc(N/N=C/c2ccccc2OCC(=O)O)c([N+](=O)[O-])c1`, the inhibition is 13.1%.

Turning to `Cc1ccc(N2C(=O)CCC2(C(N)=O)c2ccccc2)cc1` (centres undefined), the inhibition was -0.36%.

In the case of `Oc1c(C(c2cccc(F)c2)N2CCN(Cc3ccccc3)CC2)sc2ncnn12` (centres undefined), the inhibition was 9.71%.

Consider `Fc1ccc(C2=Nn3c(nnc3-c3ccco3)SC2)cc1`, for which the inhibition is 4.7%.

Take `COC(=O)Nc1ccc(S(=O)(=O)N2CCCC(C(=O)Nc3cccnc3)C2)cc1` (centres undefined): the inhibition is -1.96%.

For the compound `CCOC(=O)N1CCC(NC(=O)c2ccc3c(c2)sc2nc(-c4ccccc4)cn23)CC1`, the inhibition was 31.7%.

`Cc1oc2c(cc(NS(=O)(=O)c3cccs3)c3ccccc32)c1C(=O)OC(C)C`: the inhibition was 3.76%.

As to `Cc1cnc(NC(=O)CSc2nnc(C)n2N)s1`, the inhibition is 2.39%.

For `CN1CCN(Cc2oc(CO)cc(=O)c2O)CC1`, the inhibition is -1.32%.

With `CN(C)c1ccc(/C=N/NC(=O)CCCO)cc1`, the inhibition was 16.7%.

With `CN(C)CCCNC(=O)c1cc(C(=O)C2CCCCC2)c[nH]1`, the inhibition is 3.52%.

Consider `O=[N+]([O-])c1cccc(S(=O)(=O)Nc2nc3ccccc3nc2Nc2cccc(S(=O)(=O)N3CCCCC3)c2)c1`, for which the inhibition is 9.64%.

Take `CCCc1n(CC(O)COCc2ccccc2)c2ccccc2[n+]1C` (centres undefined): the inhibition is 6.5%.

Turning to `COc1cc(NC(=O)CSc2nnnn2Cc2ccccc2)cc(OC)c1`, the inhibition is -0.13%.

In the case of `COc1ccc(C2CC(c3ccccc3)=NN2c2ccc(S(N)(=O)=O)cc2)cc1OC` (centres undefined), the inhibition was 19.9%.

Regarding `O=C(Nc1ccc2c(c1)OCCO2)c1c(F)c(F)c(F)c(F)c1F`, the inhibition is 10.6%.

As to `O=C(CCCc1nc2ccccc2s1)NNC(=O)CCN1CCN(Cc2ccccc2)CC1`, the inhibition is 2.9%.

`COC(=O)c1ccc(S(=O)(=O)N2CCCN(Cc3ccccc3)CC2)n1C`: the inhibition was -2.02%.

As for `CC(=O)c1cccc(NC(=O)N2CCCc3ccccc32)c1`, the inhibition was 7.74%.

In the case of `Cc1ccc(-c2ccc(C3C(C#N)=C(N)Oc4n[nH]c(C)c43)o2)cc1` (centres undefined), the inhibition is 12.9%.

Consider `C[N+]1(CCCOC(=O)C2(c3ccccc3)CCCC2)CCOCC1`, for which the inhibition was 12.4%.

As for `Cc1cccc(OCCOCCSc2ncccn2)c1`, the inhibition was 11.6%.

As for `N#Cc1c(NC(=O)C2CCCO2)sc2c1CCCCCC2` (centres undefined), the inhibition is 3.88%.

For the compound `COC(=O)c1ccc(COc2ccccc2/C=N/NS(=O)(=O)c2ccccc2)cc1`, the inhibition is 3.52%.

Regarding `O=C(NN1C(=O)c2ccccc2NC1c1ccco1)c1ccc(Br)cc1` (centres undefined), the inhibition is 5.55%.

For the compound `O=c1[nH]c(N2CCOCC2)nc2c1CCCC2`, the inhibition was 15.6%.

As to `CC(c1ccccc1)N1C(=O)c2ccccc2C1O` (centres undefined), the inhibition was 0.46%.

With `CCCCN(C)Cc1c(O)ccc2c(-c3ccccc3)cc(=O)oc12`, the inhibition was 3.86%.

Turning to `CCn1c(NC(=O)c2ccccc2)c(-c2cccs2)c(=O)c2ccccc21`, the inhibition is 7.57%.

On to `O=c1c2ccccc2nc(COc2ccccc2)n1/N=C/c1ccc(O)cc1O`, for which the inhibition was 19.8%.

As for `CCOC(=O)CC1C(=O)NCCN1C(=O)c1cc2c(=O)n3ccccc3nc2s1` (centres undefined), the inhibition is -1.82%.

Take `CCN(CC)CCCNc1oc(-c2ccccc2[N+](=O)[O-])nc1C#N`: the inhibition was 9.93%.

With `CCc1cc(=O)oc2cc(C)c(CN3CCCC3)c(O)c12`, the inhibition was 13.6%.

Consider `Cc1ccnc(NS(=O)(=O)c2ccc(NC(=O)c3cncc(Br)c3)cc2)n1`, for which the inhibition was -0.33%.

Take `FC(F)(F)c1cccc(OCCN2CCN(Cc3ccccc3)CC2)c1`: the inhibition was -0.96%.

With `O=C(NCc1ccco1)c1ccc(Cl)c(S(=O)(=O)N2CCOCC2)c1`, the inhibition was 0.38%.

For `Cc1cc(C)n(-c2cc(-n3nc(C)cc3C)ncn2)n1`, the inhibition is 7.79%.

Regarding `COCCCNCCOCCOc1c(OC)cccc1OC`, the inhibition was -5.39%.

For the compound `COC(=O)C1=C(N)Oc2cc(C)n(CC3CCCO3)c(=O)c2C1c1ccc(Cl)cc1` (centres undefined), the inhibition was 10.9%.

Turning to `Cc1nc(-c2cccc(NS(=O)(=O)c3ccccc3)c2)cs1`, the inhibition is 12.7%.

Turning to `CCc1nnc(NS(=O)(=O)c2ccc(NC(=S)NC(=O)/C=C/c3ccc(OC)cc3)cc2)s1`, the inhibition was 2.25%.

Regarding `COc1cc(/C=C2\OC(=O)c3c(OC)cccc32)ccc1O`, the inhibition is 18.4%.

For the compound `Cc1cnc(C(=O)Nc2nc(-c3ccccc3)cs2)cn1`, the inhibition is 7.19%.

On to `COc1ccc(Oc2cc(C)c3cccc(C)c3n2)cc1`, for which the inhibition is -2.89%.

On to `CC(=O)NC(=S)NNC(=O)COc1ccc([N+](=O)[O-])cc1`, for which the inhibition is -19.9%.

As for `O=C(N/N=C(\Cc1ncc[nH]1)c1ccccc1)c1cccnc1`, the inhibition is 16.6%.

On to `CCC(=O)N(C)CCc1cc2c(c(OC)c1/C=N/NC(=O)c1ccccc1O)OCO2`, for which the inhibition was -6.1%.

For the compound `Cc1ccc(-c2cc(-c3ccccc3)c3c(N)c(S(C)(=O)=O)sc3n2)cc1`, the inhibition was 14.5%.

With `CCN(CC)S(=O)(=O)c1ccc(-c2nnc(SCC(C)=O)o2)cc1`, the inhibition is 26.5% (active).

For the compound `COC(=O)CC(N)c1ccc(Br)cc1` (centres undefined), the inhibition is 3.11%.

For the compound `COc1ccc(NC(=O)c2ccccc2NS(=O)(=O)c2ccc(C)cc2)c([N+](=O)[O-])c1`, the inhibition is 11.4%.

Take `CN(C)C(=O)N1CCCC(C(=O)NCCc2ccccc2)C1` (centres undefined): the inhibition is 2.4%.

Consider `Cc1ccnc(NC(=O)CCCOc2ccc(Cl)cc2C)c1`, for which the inhibition is -1.52%.

Turning to `CCOC(=O)NCc1cc(-c2nn(C)c(=O)c3ccccc23)ccc1C`, the inhibition is -0.16%.

In the case of `COc1ccc(C2CC(c3ccccc3)=NN2C(=O)COC(=O)C2CC2)cc1` (centres undefined), the inhibition is 8.28%.

With `O=C(CCCn1ncn2c(cc3occc32)c1=O)N1CCc2ccccc2C1`, the inhibition was 2.44%.

`Cc1ccc(NC(=O)NCc2ccc3c(c2)OCO3)cc1C`: the inhibition is 0.33%.

For the compound `CCOC(=O)Cc1nnc(NC(=O)C(CC)Sc2nc(C)cc(=O)[nH]2)s1` (centres undefined), the inhibition was 11%.

For `O=c1nc2n(c3ccc(Br)cc13)CCS2`, the inhibition was 1.45%.

As for `NS(=O)(=O)c1ccc(-c2ccc(/C=N/NC(=O)c3ccccc3O)o2)cc1`, the inhibition is 11.7%.

With `CN(C(=O)c1ccccc1NC(=O)C(F)(F)F)c1ccccc1`, the inhibition is 4.16%.

As to `CCOc1cc(/C=C2\C(=O)N(c3nc(-c4ccc(Br)cc4)cs3)N=C2c2ccccc2)ccc1O`, the inhibition is 15.7%.

Take `CCN(CC)CCC(=O)Nc1cccc2c1C(=O)c1ccccc1C2=O`: the inhibition is 7.62%.

Turning to `CCCCCCCC[n+]1cccc2c3ccccc3ccc21`, the inhibition was 29.8%.

Regarding `CCCn1c2c(c(O)c(C(=O)Nc3ncccc3O)c1=O)CCCC2`, the inhibition was 25.1% (active).

On to `COC(=O)Nc1ccc(=O)n(Cc2c(Cl)cccc2Cl)c1`, for which the inhibition is 4.71%.

For the compound `COc1ccc(-n2c(COc3cccc4cccnc34)nnc2SCC(=O)O)cc1`, the inhibition is -1.59%.

Consider `CC(NC(=S)Nc1ccc(F)cc1)C(c1cccs1)N1CCOCC1` (centres undefined), for which the inhibition was 1.91%.

`Cc1cccc(S(=O)(=O)Nc2nc3ccccc3nc2NCc2ccco2)c1`: the inhibition was 14.8%.

Turning to `COc1cccc(OC)c1C(=O)Nn1c(-c2cccc(C)c2)nc2ccccc2c1=O`, the inhibition was 6.13%.

On to `CC1CCc2nc3ccc(S(=O)(=O)N4CCC(C(=O)NC5CCCC5)CC4)cc3c(C(=O)O)c2C1` (centres undefined), for which the inhibition was 23.4% (active).

As to `O=C(NCc1cccnc1)c1cc([N+](=O)[O-])ccc1N1CCOCC1`, the inhibition was 4.23%.

As to `CC(/C=C1\SC(=S)N(NC(=O)c2ccccc2C)C1=O)=C\c1ccccc1`, the inhibition was 4.17%.

On to `CCCCCCCc1ccc(C2NC(=S)NC3=C2C(=O)c2ccccc23)cc1` (centres undefined), for which the inhibition was 3.12%.

As to `c1ccc(OCc2nn3c(-c4ccco4)nnc3s2)cc1`, the inhibition is -2.34%.

With `O=C1CCCN1CCC1CCCCN1Cc1nc(-c2cnccn2)no1` (centres undefined), the inhibition is -4.06%.

As for `CC1CCc2c(sc3nc(CSc4n[nH]c(N)n4)[nH]c(=O)c23)C1` (centres undefined), the inhibition is -10.6%.

`CSc1ccc(S(=O)(=O)NC(C)c2ccccc2)cc1` (centres undefined): the inhibition is -2.61%.

`CC(C)(C)NC(=O)CN(Cc1ccc2c(c1)OCO2)C(=O)CCC(=O)Nc1nccs1`: the inhibition is 3.84%.

In the case of `CCOC(=O)CSc1nc(C)c2cccc(C)c2n1`, the inhibition is 0.76%.

On to `CN1C(=O)/C(=N/OC(=O)c2ccccc2)c2ccccc21`, for which the inhibition was -0.99%.

Turning to `COc1ccccc1/C=N/NC(=O)c1sc(C)nc1C`, the inhibition is 5.02%.

As to `N#Cc1nc(-c2ccco2)oc1NCCCN1CCOCC1`, the inhibition was 6.97%.

`CCCCCc1ccc(CC(=O)O)cc1`: the inhibition is 3%.

As to `CCCNc1ncccc1C(N)=O`, the inhibition is -1.06%.

For `O=C(Nc1ccncc1)Nc1ccccn1`, the inhibition was 3.11%.

Regarding `CCc1[nH]c(=O)c(C#N)c2c1CSC(C)(C)C2`, the inhibition was 10.3%.

(Values after PubChem BioAssay AID1445 (SRMLSC, 2008).)
